Source: PubChem BioAssay AID1508600 (Functional Genomics Laboratory (NCATS/FGL), 2020)
In all, about 53,000 sequences went through this assay and about 3,700 (7%) were called active.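 Rule for the calls: active = gene knockdowns whose robust z-score for IL-1 alpha signal is at least 2 or at most -2, so actives lie on both sides; inactive = the rest.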 This excerpt belongs to a sample that is enriched for actives.

Assay: Components of the Cytosolic LPS Sensing Pathway: Gene Identification via Genome-wide siRNA Screen;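 note: robust z of the log signal after scaling to non-targeting control siRNA wells of the plate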
Settings: RAW264.7 macrophages, IL-1a HTRF, actives lie on both sides, screened at 100 nM (by protocol), cells primed 5 h with Pam3CSK4 first
Procedure, shortened: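 Supernatant IL-1a by HTRF from RAW264.7 cells primed with Pam3CSK4 (5 hours) and transfected with LipidA (24 hour) after 48h siRNA knockdown at 100 nM; cell viability checked with CellTiter-Glo.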

z-score, inactive:
GCCAUAGGAGUGAUUGGAUTT against E130018O15Rik -1.66
GGGAGCUAGCAAAAUCGGATT against Eif4g3 0.714
CGAGUUCAAACCGUCCUCUTT against Sdhc 0.105
CCAUUCUACGAGAAUUGUATT against Dync1i2 -0.326
CGGCGGUGUGUUGUUUUAGTT against Hmces 0.36
GGUACUUUCCUUUCGAUGCTT against Skint10 -0.524
GGAGGUUAAGAUUCCAGAGTT against Prune1 1.52
GGAAAGUGACUGCAUGUUCTT against Pgp -1.3
GCCAUUGACUGUACAGGUUTT against Taar4 0.74
GGAACAAAUGUUCGAAAUGTT against Eif4a2 -0.0347
CCUCAUUGGUUUGACCCAGTT against Hsd17b6 0.172
GGACCAUCCUACAUCGGUCTT against Fpgs 1.02
GGAAUGCAUGAUGAUGUCATT against Prl7a2 -0.783
GCGAUGAUAAGUGCCUGGUTT against Stk31 -1.58
GGAAGAAAUGGAAUUGAAGTT against Pcdhga6 0.649
GCAUUCGAAAUGAAGAUAATT against Dnajb1 -1.75
GGAAAAAGCAAAUUGAGGATT against Uchl1 -1.48
GCACUGAACUUUGUCGAUUTT against Fam122a 0.325
GGAAUAUUCAGAAUCCCUCTT against Tnfaip8l3 -0.762
GGAGUUGUGGAAUUCUCUATT against Extl2 -1.3
GGCACAGAUUGUGGUGAAGTT against Ccdc43 -0.518
GGUCCUAAUUCGAAGCAGATT against Emc3 -0.589
CCCGAACCUUAGUAAAUGUTT against Psmd8 0.308
CCUAGUAACUAUCUACCUCTT against Sval3 0.232
GGAAAAAUUAGACCGUGAGTT against Pcdhb4 -0.299
GGGUGAUAGCAAGACACAGTT against Olfr720 1.06
GGACCCUUUCUUUGAUAUGTT against Rpe 1.01
GACUAACCAGAUGAAAGUCTT against Vmn1r11 -0.66
GGUACAGCUGGUUCUCUUUTT against Olfr1018 1.2
GGCUCUGUUCUCCACAUUGTT against Phf5a -1.6
CCACGAUAGCACCUAUUUUTT against Gucy2c -0.405
GAUUUCUAUACAGCCUAUCTT against Olfr799 0.312
GGAUGAGCAGAUGCUCCAATT against Mtmr7 0.451
GGCACUGCUAUUAACUACATT against 4933414I15Rik -0.906
GGACUACCGAACAAGAGAATT against Zfp318 0.241
GGAGGUUCAACAUGAAAAUTT against Lingo2 -0.253
GGCAAAUGUGGCCGUGUUUTT against Ccne1 0.175
GCAACGUGAAACAUAUUCUTT against Cpb1 1.69
GCAGGAAGUACUCCUAUCCTT against Letm2 -0.861
GGUGUCAACAUUGCAUACUTT against Gatad2b 1.62
GGCCUUAGAAUUUGAUUCUTT against Slc30a8 0.814
CCUUCUGUAGUUGGAAUCATT against Them5 1.41
GGUAAUCCUGACUUCGUGGTT against Asb17 0.915
GCACCAGUCGGUAUUCACATT against C1qc -0.665
GCAAGACUCUACACAUCACTT against Nox4 0.0384
GGACAAGUCCUUUGCUGUGTT against Zmynd8 -1.35
GGAGAAGGUUCACUCUGAUTT against Traf1 -0.666
GGUGUCCAACAAGCUCAAGTT against F8a -0.337
CGAGGAUUUCUGUUACUUATT against Lyst 1.19
GCAUUUCGACGCGGCUUUUTT against Snapc1 0.617
GGAAGUUUGCUCAAUCUCATT against Jarid2 1.12
GCUCUCACCAUCAGAGAAATT against Trpc4 -0.12
GGCCAACCUACUUUUCUGGTT against Mgll -1.18
GGGCAUUAAGACAAAGAGUTT against Fam3c 0.769
CCUCCUUACAAGUUGAAGCTT against Tmem59l -0.142
CGAGAAUUCCUUGCUCUAATT against Mgat4a 0.194
GCAAGAGCAUGCUUACGGUTT against Ccl1 -0.324
GGCUUUGACCCGAAAAGAATT against Tut4 -0.0161
CCUGGAACAUAGAUGUAUATT against Jmjd4 0.484
GGAGUUCUGUCCAUUUUGATT against Olfr1198 0.45
GGAAACACCUUUGAGGCUCTT against Kndc1 -1.88
GGUGAUGUCCUAUUUCAAATT against Erp27 0.302
GGUGAUCGAGGAGAGUCUATT against Oaf -0.737
CGCUCUCUCUACAAAGGAUTT against A230052G05Rik 0.984
CCAUGAGGAUGAUUACCUATT against Cnga2 -0.947
GCUGUUUAUCUAGCUGUUATT against Mmp8 0.782
GGACCAUAAGCACAUGAUUTT against Prl7c1 0.668
CCACCAAUGAUUUGAUGCATT against Gpr75 -0.0162
GCUGAACGUGAGAUUGUGCTT against Acta1 1.33
GGGCAAAACACUGUCUUUCTT against Tlr5 1.87
GGUACUAAAUAAAAGACCGTT against Dsc2 1.15
GCAGUAGAUCCUGAUUUUGTT against Cdh12 -0.382
GGCAGUUCUUAAGUAAUCATT against Fem1al 0.924
GGAGUUUCAAGAAAAAAGGTT against Map3k21 1.08
GGAACAGUGCUUGUAUCAGTT against Clasrp 0.675
GGACCUCAUCUACAGAAUGTT against Tssk1 0.878
GGGCCCAGAUUUCAAUGGGTT against Car14 0.379
GCAUUUAGUGAGUUCAGUGTT against Kirrel3os 0.855
GUGGUUGAACGGGAAUUUGTT against Gm11487 0.542
GGAAAACCAAGACCACAAATT against Hmgn5 1.39
CCACGUAUUGUUAGUAGAATT against Ei24 0.251
GGUGAUUGUUAGAGUUAAATT against Syt4 0.934
GGUGGCACAUAAGAAAUCCTT against Trim66 -1.61
GUCUUUGUUCAGGAGGUGATT against Ahnak 0.0593
GCUAACCAGUCAGUUGAUCTT against Mocs1 -0.086
CGUAUUAUCUGAGUGAACATT against Fth1 -0.974

z-score, active:
GGUUGGUAGGAUGGACAAGTT against Rab11b 2.45
CGAUUAUGAGCACUAUAUUTT against Ddx20 2.12
GGUCCCAGUCAUUAUCCACTT against Gdap1l1 2.43
GGAAGUAGCUUAUUGUUCUTT against Polr2b -2.69
GCUUGUGCUGAAUUACACCTT against Vps35 2.11
CCUAGUCCUGAUUUAUCAGTT against Ddx39b -2.02
GGUACUACUGUGGCUAAGCTT against 1700120K04Rik 2.71
GGGUAGAAUCCAAGAAGCGTT against Hoxb3 -2.08
GCCUGACAAUAGUCAUUUCTT against Olfr985 -2.03
GGGAGACUGUGAAGCUUUATT against Elk4 3.22
GGAACGAGAAUCGGAGAUGTT against Mapk8ip3 2.92
GGUCAUACAUGUGAAGACATT against Tsr2 2.01
GGACAGGAUCAGAGAAAGATT against Zbtb7c -2.15
GGCCAAGUCUGGAAUCACUTT against Angel2 -2.42
GGGCUCCUGAGCCUCUUAATT against Sprr1a 2.29
GGGACUAAUGUUUUGCCUATT against Krt16 -2.62
GGGACCAGAACAAAUACAATT against Klc3 4.06
CGAUGUUGAGGGAUUAUCUTT against Tstd2 -2.25
CGAUUUUCACCAAUUGUGGTT against Diaph2 -2.03
UGCUGUGGUCACUCCCAUGTT against Olfr457 -2.04
GGAGUGAUCAUCUAUAAUUTT against Rnf133 2.12
